Assay results as given in PubChem BioAssay AID1851 (National Center for Advancing Translational Sciences (NCATS), 2009).
Among all 16,000 compounds or so, about 4,000 (25%) were called active. Another 26% or so got no clear call; they are omitted. Calls follow the shape of the dose curve; as a rule, active = well fitted curve in the direction sought with a large enough effect; inconclusive = small, poorly fitted or top-dose-only effect, or effect the other way; inactive = no such curve, though single readings can be large or run the other way. The list is a sample of the results.

Target: Cytochrome P450 2C9 (Homo sapiens) (UniProt P11712)
Sequence (P11712 whole entry, looked up): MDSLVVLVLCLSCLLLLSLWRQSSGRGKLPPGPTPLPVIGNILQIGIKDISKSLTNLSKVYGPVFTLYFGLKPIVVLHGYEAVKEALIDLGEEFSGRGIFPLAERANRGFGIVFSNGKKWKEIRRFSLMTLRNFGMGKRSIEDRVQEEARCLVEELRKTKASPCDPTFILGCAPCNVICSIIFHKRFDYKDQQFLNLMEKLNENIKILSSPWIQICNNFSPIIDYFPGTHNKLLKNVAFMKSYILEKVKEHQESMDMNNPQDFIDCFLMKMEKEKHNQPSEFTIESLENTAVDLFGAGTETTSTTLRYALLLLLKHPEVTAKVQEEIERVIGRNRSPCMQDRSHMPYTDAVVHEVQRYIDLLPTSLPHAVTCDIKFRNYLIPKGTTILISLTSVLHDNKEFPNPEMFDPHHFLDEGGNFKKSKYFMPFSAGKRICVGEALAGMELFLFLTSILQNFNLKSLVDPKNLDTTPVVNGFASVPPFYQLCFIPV
Assay: Cytochrome panel assay with activity outcomes
Conditions: recombinant CYP, pro-luciferin dealkylation, luminescence, p450-cyp2c9; series mostly up to 57.1 µM
% is scaled to controls: 0 for no effect and ±100 for the full control effect.

AC50, inactive:
C=CCN1C(=CCO)[C@H]2C[C@H]3[C@@H]1CC[C@@]31c3ccccc3N3C=C4[C@@H]5N(/C=C/2[C@H]31)c1ccccc1[C@]51CC[C@H]2[C@H]1C[C@@H]4/C(=C/CO)N2CC=C
CC(C)(C)NC[C@H](O)COc1cccc2[nH]c(=O)[nH]c12
O[C@@](CCN1CCCCC1)(c1ccccc1)C1CCCCC1
O=C(Nc1cccc(F)c1)N1CC[C@@]2(CCCNC2)C1
Cc1cc2ccccc2n1CCNC(=O)C1CCCC1
O=C(NN1C(=O)c2ccccc2C1=O)C1CCCCC1
C/C(=N\NC(=O)c1cccc(Br)c1)c1ccc(Br)cc1
CC(C)(C)CC(=O)NC(=S)N1CCCCCC1
COc1ccc(C2/C(=C(/O)c3ccc(Cl)cc3)C(=O)C(=O)N2CCN2CCOCC2)c(OC)c1 (centres undefined)
CSc1nncn1/N=C/c1ccc2c(c1)OCO2
Nc1nc2ncc(CNc3ccc(C(=O)N[C@@H](CCC(=O)O)C(=O)O)cc3)nc2c(=O)[nH]1
Clc1ccccc1OCCCCN1CCCC1
O=C(CC(=O)N/N=C\c1c(Cl)cccc1Cl)NCc1ccccc1
O=c1[nH]n(-c2cccc(Cl)c2)c2ncccc12
O=C(OC(C(=O)O)C(OC(=O)c1ccccc1)C(=O)NCc1ccccc1)c1ccccc1 (centres undefined)
COc1ccc(C(=O)N2CCC3(CCN(Cc4ccccc4OC)CC3)CC2)cc1
CCCCN(C)CCCNC(=O)CCn1nc(-c2ccccc2)ccc1=O
CN(N=O)C(=O)N[C@H]1[C@@H](O)[C@H](O)[C@H](CO)O[C@@H]1O
COc1cccc(Cn2c(=O)c(-c3cc(F)cc(F)c3)nc3cnc(N(C)C)nc32)c1
CCOC(=O)NNc1nncc2ccccc12
C=CCN1CCc2cc(O)c(O)cc2[C@H](c2ccccc2)C1
COc1ccc(NC(=S)N2CCN(C/C=C/c3ccccc3)CC2)cc1OC
COc1ccc(NC(=O)N2CCC3(CC2)CCN(S(=O)(=O)c2ccccc2)CC3)cc1
CN(C)CC[C@@H](c1ccccc1)c1ccccn1
Cc1ccccc1N1CCN(S(=O)(=O)C[C@@]23CC[C@H](C[C@H]2NC(=O)[C@@H](N)CCS(C)(=O)=O)C3(C)C)CC1
C/C(Cn1nc([N+](=O)[O-])cc1C)=N\NC(=O)c1ccc(O)cc1O
CCCCN=c1sc(C(=O)OC)cc(=O)n1CCCC
CCN1C(=O)c2cccc3c(NC(=O)c4cccc(N5C(=O)CCC5=O)c4)ccc1c23
Cc1onc(-c2ccccc2Cl)c1C(=O)NCC(=O)O
CC(C)CN1CC2(CCN(C(=O)c3cccc(F)c3)CC2)C1
O=C(c1cnccn1)N1CCC[C@@]2(CCN(c3ccncc3)C2)C1
N[C@H](Cn1ccc(=O)n(Cc2ccccc2C(=O)O)c1=O)C(=O)O
O=C(NCCCN1CCCCCC1)C1CC(=O)N(CCc2ccccc2)C1 (centres undefined)
CCN(CC)CCNC(=O)c1cc(S(C)(=O)=O)ccc1OC
Cc1ccccc1N1C(=O)c2cc(S(N)(=O)=O)c(Cl)cc2N[C@H]1C
O=C(O)/C=C\[C@H](O)c1ccc(Cl)cc1
COc1ccc([C@H]2Sc3ccccc3N(CCN(C)C)C(=O)[C@H]2OC(C)=O)cc1
C[N+]1(C)CCC(=C(c2ccccc2)c2ccccc2)CC1
Cc1ccc(NC(=O)CCSc2nnc3ccccn23)cc1
COc1ccc(CNC(C)(C)C)cc1Cl
C[C@@](Cc1ccc(O)c(O)c1)(NN)C(=O)O
Cc1nn(Cc2ccccc2Cl)c(C)c1NC(=O)CCCn1nc(C)c([N+](=O)[O-])c1C
COc1cc(=O)n(C)c2c(OC[C@@H](O)C(C)(C)O)cccc12
CCN(CC)CCNc1ccc(CO)c2sc3ccccc3c(=O)c12
O=C(N/N=C/c1ccccn1)c1ccco1
Cn1cccc1C(=O)N1CCC2(CCN(C(=O)Nc3cccc(F)c3)CC2)CC1
CN(C)CCN(Cc1cccs1)c1ccccn1
CS(=O)(=O)N1CCC2(CCCN(c3ncccn3)C2)CC1
O=C(COc1ccc(Cl)cc1Cl)N/N=C/CCc1ccccc1
Cc1cc(-c2ccc(Cl)cc2)oc(=O)c1NC(=O)c1ccccc1
CC(C)C[C@H](NC(=O)[C@@H](O)[C@@H](N)Cc1ccccc1)C(=O)O
COC(=O)c1cc(OC)c(OC)cc1NC(=S)N1CCN(C)CC1
CC1CCCC(C)N1CC(O)COCC1COc2ccccc2O1 (centres undefined)
CS(=O)(=O)N1CCC[C@@]2(CCN(C(=O)Nc3cccc(C#N)c3)C2)C1
c1ccc2c3c([nH]c2c1)[C@@H]1[C@H]2CC[C@H]([C@H]4CCCN[C@H]42)N1CC3

AC50, active:
Nc1c2c(=O)oc(-c3ccccc3)cc2nn1-c1ccccc1 10 µM
O=C(C1CCCN(S(=O)(=O)c2cccc3nsnc23)C1)N1CC=C(c2ccccc2)CC1 (centres undefined) 1.41 µM
O=C1C(SCCO)=C(SCCO)C(=O)c2ccccc21 5.01 µM
Cc1ccc(/C=C2\Sc3ccccc3C2=O)s1 3.55 µM
O=C(CSc1ccc(Cl)cc1)Nc1ccc(N2CCN(C(=O)c3ccc(Cl)cc3)CC2)cc1 5.01 µM
CCCC1C(=O)N(c2ccccc2)C1c1ccccc1 (centres undefined) 10 µM
CCC/C=C(\CCC)C(NS(=O)(=O)CC12CCC(CC1=O)C2(C)C)c1ccc(C(=O)OC)cc1 (centres undefined) 15.8 µM
CCC/C=C(\CCC)C(NS(=O)(=O)c1ccccc1)c1ccc(C(F)(F)F)cc1 (centres undefined) 10 µM
O=C(CSc1nc2ccccc2[nH]1)Nc1c(F)cccc1F 12.6 µM
C#CCCCCCCCCCCCCCCCC(=O)O 12.6 µM
CCCC/C=C/C(NC(=O)c1ccccc1)c1ccccc1 (centres undefined) 10 µM
COC(=O)CSc1ccc2nnc(-c3ccc(F)cc3)n2n1 10 µM
CCCC[C@@H]1C[C@H]1C(NC(=O)c1ccccc1)c1ccccc1C(F)(F)F (some centres undefined) 1.26 µM
O=C(c1cc(-c2ccc(Cl)cc2Cl)on1)N1CCN(C(=O)c2ccco2)CC1 7.08 µM
CCOc1ccc(-n2c(=O)[nH]cc(C(=O)N3CCCc4ccccc43)c2=O)cc1 12.6 µM
COC(=O)[C@@]1(Cc2ccccc2)[C@H]2c3cc(C(=O)N4CCCC4)[nH]c3C[C@H]2CN1C(=O)c1ccccc1 0.794 µM
COC(=O)c1cccc(NC(=O)CCCOc2ccccc2)c1 3.16 µM
c1ccc2c(c1)ncn2Cc1nnc2sc(-c3ccc4c(c3)OCO4)nn12 3.16 µM
O=C1/C(=C/c2ccccc2)[C@@H](NC2CCCCC2)c2ccccc21 3.98 µM
COC(=O)c1cc(C#N)c(Oc2ccc(OC)cc2)nc1C 14.1 µM
CCC(O)CNc1nc(-n2nc(C)cc2C)nc2sc3c(c12)CC(C)(C)OC3 (centres undefined) 14.1 µM
COc1ccc2[nH]cc(CCNc3ncncc3-c3ccc(N(C)C)cc3)c2c1 0.501 µM
O=C(CNC(=O)/C(=C\c1ccccc1)NC(=O)c1ccc(Br)cc1)OCc1ccccc1 3.55 µM
CSC(=NC#N)N1CCN(c2ccc(Cl)cc2)CC1 5.01 µM
COC(=O)[C@@]1(Cc2ccc(F)cc2)[C@H]2c3cc(C(=O)N(C)C)n(Cc4ccc(C)c(F)c4F)c3C[C@H]2CN1C(=O)c1ccccc1 25.1 µM
COc1ccc(CNC(=O)C(c2ccc(C)cc2)N(Cc2cccs2)C(=O)c2ccc3c(c2)OCCO3)cc1 (centres undefined) 7.08 µM
O=C(CCCCCn1c(=S)[nH]c2cc3c(cc2c1=O)OCO3)N1CCN(C2CCCCC2)CC1 1.12 µM
CCc1c(C(=O)O)[nH]c2ccc(Br)cc12 15.8 µM
Cc1c2cnccc2c(C)c2c1c1ccccc1n2CCOC(=O)c1ccccc1 3.16 µM
O=c1c(-c2cc(F)cc(F)c2)nc2cnc(N3CCNCC3)nc2n1C1CC1 0.158 µM
O=C(NCc1cccnc1)/C(=C/c1ccc(-c2cccc(Cl)c2)o1)S(=O)(=O)c1ccccc1 6.31 µM
O=C(CCCn1c(=S)[nH]c2ccc(Br)cc2c1=O)N1CCN(c2ccccn2)CC1 3.16 µM
CCc1cccc2nc3c(c([Si](C)(C)C)c12)Cn1c-3cccc1=O 20 µM
c1cc(CSSCc2ccncc2)ccn1 1.58 µM

activity, negative = inhibition, inactive:
Fc1ccc(Nc2ncnc3ccc(-c4ccoc4)cc23)cc1 -12.3% [at 2.29 µM]
CO[C@H]1COC(=O)[C@@H](Cc2ccccc2)NC(=O)[C@@H](C)COC(=O)C/C=C\[C@@H]1C 15.1% [at 11.4 µM]
CO[C@H]1COC(=O)C/C=C\[C@H](C)[C@@H](OC)COC(=O)[C@H](Cc2ccccc2)NC(=O)C/C=C\[C@@H]1C -2.12% [at 11.4 µM]
COc1cccc([C@H]2Oc3ccc(OC)cc3/C(=N\O[C@@H]3O[C@H](COC(C)=O)[C@H](OC(C)=O)[C@H](OC(C)=O)[C@H]3OC(C)=O)[C@@H]2O)c1 -12.6% [at 11.4 µM]
Cc1ccccc1-c1cc(Nc2ccccc2)ncn1 20.2% [at 2.29 µM]
C[C@@H]1CCCC(CC(=O)O)(CC(=O)O)C1 9.77% [at 11.4 µM]
COc1cccc([C@@H]2Oc3ccc(OC)cc3C(=O)[C@H]2O)c1 -9.12% [at 11.4 µM]
CS(=O)(=O)Nc1cccc(-c2ccc3ncnc(NCc4cccnc4)c3c2)c1 -11.8% [at 2.29 µM]
c1ccc2c(N3CCNCC3)nc(-c3ccc4c(c3)OCO4)nc2c1 12.6% [at 2.29 µM]
Cc1c(C)c2c(c(C)c1O)CC[C@@](C)(C(=O)O)O2 1.61% [at 25.6 µM]
Cc1ccc2nc(N/N=C\c3cccc(C)n3)cc(C)c2c1 7.2% [at 11.4 µM]
c1ccc(Nc2ncncc2-c2ccc3c(c2)OCO3)cc1 -20.1% [at 2.29 µM]
CN1CCN(CN2C(=O)C3C4C=CC(C3C2=O)C2C3C(=O)N(CN5CCN(C)CC5)C(=O)C3C42)CC1 (centres undefined) -2.91% [at 11.4 µM]
CC(C)CO/N=C1/C[C@@H](O)[C@@H](O)[C@@H]2[C@@H]3C(=O)N(C[C@@H]4CCCO4)C(=O)[C@H]3CC[C@@H]12 18.7% [at 11.4 µM]
N#Cc1ccccc1-c1ccc2ncnc(NCCN3CCOCC3)c2c1 2.09% [at 2.29 µM]
